The supplement of paper PMC6411743
± gives the standard deviation of the averaged measurements. Targets with the largest changes are over-represented here; the source holds about 5,400 in all.

Compound: Nc1nc2c(ncn2[C@@H]2O[C@H](COP(=O)(O)OP(=O)(O)OP(=O)(O)O)[C@@H](O)[C@H]2O)c(=O)[nH]1 [guanosine triphosphate]
Assay: NP40-soluble protein abundance relative to vehicle (solubility fold change) (ratio); higher = more soluble protein in presence of GTP
Summary of the method: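 Jurkat crude lysate (Dounce-homogenised) was treated with eight concentrations from 0.1 to 10 mM for 10 min at room temperature, then 3 min at 37 °C. It was solubilised with 0.8% NP40 and benzonase (60 min, 4 °C) and ultracentrifuged, and the supernatant was TMT-labelled for LC-MS/MS. Intensities were vsn-normalised, and the value is the fold change against the NP40-processed vehicle per replicate, from three independent experiments.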

Sequence of UniProt Q9UBS4 (Q9UBS4 whole entry): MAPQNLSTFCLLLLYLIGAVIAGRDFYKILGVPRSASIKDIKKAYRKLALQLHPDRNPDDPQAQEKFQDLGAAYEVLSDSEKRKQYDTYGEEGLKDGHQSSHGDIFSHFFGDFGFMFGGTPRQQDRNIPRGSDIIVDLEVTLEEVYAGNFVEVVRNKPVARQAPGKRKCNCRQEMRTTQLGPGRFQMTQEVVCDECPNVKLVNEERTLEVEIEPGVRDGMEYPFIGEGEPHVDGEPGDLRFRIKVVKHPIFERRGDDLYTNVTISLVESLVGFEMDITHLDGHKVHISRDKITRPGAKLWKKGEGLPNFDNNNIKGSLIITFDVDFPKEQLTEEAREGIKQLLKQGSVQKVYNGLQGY
Sequence of UniProt Q9UJX6 (Q9UJX6 whole entry): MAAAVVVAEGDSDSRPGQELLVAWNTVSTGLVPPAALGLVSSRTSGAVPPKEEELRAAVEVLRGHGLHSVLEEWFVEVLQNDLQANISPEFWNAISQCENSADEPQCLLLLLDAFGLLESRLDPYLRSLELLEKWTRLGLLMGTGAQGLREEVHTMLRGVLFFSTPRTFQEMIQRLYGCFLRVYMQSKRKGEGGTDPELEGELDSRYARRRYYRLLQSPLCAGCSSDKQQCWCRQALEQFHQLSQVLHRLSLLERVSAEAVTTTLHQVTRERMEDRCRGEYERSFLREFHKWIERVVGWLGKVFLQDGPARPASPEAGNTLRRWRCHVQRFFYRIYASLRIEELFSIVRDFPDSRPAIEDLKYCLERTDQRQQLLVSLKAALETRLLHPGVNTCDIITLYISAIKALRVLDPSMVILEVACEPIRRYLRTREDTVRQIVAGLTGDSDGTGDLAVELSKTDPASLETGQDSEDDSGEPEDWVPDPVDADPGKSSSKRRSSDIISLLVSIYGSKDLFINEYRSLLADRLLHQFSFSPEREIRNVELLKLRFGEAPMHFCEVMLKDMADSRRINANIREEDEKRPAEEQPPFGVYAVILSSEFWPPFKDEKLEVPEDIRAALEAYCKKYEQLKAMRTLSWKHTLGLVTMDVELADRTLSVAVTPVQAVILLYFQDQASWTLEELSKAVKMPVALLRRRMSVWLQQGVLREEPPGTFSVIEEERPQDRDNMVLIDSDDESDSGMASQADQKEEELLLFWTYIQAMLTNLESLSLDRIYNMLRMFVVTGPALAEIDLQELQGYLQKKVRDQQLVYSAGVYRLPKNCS
Sequence of UniProt Q9Y3D0 (Q9Y3D0 whole entry): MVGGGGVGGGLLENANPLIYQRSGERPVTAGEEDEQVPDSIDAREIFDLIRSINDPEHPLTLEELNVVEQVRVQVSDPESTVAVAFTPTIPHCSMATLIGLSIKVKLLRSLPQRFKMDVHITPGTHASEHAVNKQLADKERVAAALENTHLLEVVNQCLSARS
Sequence of UniProt Q92833 (Q92833 whole entry): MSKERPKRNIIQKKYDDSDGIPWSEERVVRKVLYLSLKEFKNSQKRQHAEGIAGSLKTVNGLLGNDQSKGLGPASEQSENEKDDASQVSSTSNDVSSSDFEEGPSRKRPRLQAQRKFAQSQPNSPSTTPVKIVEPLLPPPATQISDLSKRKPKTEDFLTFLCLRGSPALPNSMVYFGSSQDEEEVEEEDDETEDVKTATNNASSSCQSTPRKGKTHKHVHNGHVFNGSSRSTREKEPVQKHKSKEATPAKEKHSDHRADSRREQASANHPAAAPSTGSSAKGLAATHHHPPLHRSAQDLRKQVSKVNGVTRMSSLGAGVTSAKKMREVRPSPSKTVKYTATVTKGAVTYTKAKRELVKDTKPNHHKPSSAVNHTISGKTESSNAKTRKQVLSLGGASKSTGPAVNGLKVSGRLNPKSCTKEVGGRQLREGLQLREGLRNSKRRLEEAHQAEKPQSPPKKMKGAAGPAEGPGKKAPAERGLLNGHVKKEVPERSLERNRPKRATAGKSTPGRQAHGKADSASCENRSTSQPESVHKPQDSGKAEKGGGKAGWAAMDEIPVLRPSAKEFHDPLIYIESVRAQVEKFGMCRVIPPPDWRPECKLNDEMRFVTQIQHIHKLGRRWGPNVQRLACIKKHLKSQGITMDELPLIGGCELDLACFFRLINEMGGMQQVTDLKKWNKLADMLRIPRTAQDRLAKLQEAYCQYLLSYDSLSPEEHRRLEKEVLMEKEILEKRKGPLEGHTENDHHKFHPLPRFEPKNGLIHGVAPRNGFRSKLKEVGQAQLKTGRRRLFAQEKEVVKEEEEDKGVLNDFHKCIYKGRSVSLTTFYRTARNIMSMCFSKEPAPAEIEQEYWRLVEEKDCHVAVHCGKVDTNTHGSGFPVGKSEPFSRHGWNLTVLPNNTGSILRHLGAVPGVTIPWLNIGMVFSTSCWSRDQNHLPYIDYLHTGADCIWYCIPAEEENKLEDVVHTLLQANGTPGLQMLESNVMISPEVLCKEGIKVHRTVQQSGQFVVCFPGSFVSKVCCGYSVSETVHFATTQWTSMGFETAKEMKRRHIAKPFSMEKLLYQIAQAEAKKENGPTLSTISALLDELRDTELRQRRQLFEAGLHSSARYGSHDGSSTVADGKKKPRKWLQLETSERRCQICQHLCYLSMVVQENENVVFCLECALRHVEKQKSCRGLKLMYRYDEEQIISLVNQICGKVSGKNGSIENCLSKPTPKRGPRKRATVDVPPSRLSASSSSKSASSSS
Sequence of UniProt Q9C073 (Q9C073 whole entry): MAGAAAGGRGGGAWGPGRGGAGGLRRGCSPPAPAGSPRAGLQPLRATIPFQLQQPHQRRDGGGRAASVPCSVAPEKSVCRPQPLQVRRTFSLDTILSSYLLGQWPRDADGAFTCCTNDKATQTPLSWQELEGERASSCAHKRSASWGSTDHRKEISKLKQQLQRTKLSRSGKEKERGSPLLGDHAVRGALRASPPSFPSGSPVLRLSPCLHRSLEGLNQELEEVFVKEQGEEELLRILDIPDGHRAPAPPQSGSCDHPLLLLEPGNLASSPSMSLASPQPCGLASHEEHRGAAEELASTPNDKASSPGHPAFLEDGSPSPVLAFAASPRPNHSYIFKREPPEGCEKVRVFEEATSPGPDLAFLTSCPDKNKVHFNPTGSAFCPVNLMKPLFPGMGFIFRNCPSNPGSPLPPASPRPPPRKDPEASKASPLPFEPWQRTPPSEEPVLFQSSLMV
Sequence of UniProt Q9UBV8 (Q9UBV8 whole entry): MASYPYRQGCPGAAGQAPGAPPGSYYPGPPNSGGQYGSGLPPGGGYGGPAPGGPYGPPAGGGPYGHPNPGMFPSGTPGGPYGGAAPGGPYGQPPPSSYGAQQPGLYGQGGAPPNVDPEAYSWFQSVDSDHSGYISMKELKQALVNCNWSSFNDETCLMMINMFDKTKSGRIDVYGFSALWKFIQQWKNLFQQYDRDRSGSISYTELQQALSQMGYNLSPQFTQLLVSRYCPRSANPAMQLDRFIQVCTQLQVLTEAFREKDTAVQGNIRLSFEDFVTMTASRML
Sequence of UniProt Q9H832 (Q9H832 whole entry): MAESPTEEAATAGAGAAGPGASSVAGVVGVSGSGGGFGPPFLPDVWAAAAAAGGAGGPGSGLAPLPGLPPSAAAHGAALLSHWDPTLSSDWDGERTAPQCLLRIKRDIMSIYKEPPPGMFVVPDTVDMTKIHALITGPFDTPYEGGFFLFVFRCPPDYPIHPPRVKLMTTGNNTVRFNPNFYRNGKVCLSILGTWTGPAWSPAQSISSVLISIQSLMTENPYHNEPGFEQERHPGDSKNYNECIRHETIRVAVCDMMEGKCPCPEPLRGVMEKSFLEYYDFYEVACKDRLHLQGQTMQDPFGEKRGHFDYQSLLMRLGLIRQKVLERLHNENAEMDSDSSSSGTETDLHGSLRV
Sequence of UniProt Q9UBD5 (Q9UBD5 whole entry): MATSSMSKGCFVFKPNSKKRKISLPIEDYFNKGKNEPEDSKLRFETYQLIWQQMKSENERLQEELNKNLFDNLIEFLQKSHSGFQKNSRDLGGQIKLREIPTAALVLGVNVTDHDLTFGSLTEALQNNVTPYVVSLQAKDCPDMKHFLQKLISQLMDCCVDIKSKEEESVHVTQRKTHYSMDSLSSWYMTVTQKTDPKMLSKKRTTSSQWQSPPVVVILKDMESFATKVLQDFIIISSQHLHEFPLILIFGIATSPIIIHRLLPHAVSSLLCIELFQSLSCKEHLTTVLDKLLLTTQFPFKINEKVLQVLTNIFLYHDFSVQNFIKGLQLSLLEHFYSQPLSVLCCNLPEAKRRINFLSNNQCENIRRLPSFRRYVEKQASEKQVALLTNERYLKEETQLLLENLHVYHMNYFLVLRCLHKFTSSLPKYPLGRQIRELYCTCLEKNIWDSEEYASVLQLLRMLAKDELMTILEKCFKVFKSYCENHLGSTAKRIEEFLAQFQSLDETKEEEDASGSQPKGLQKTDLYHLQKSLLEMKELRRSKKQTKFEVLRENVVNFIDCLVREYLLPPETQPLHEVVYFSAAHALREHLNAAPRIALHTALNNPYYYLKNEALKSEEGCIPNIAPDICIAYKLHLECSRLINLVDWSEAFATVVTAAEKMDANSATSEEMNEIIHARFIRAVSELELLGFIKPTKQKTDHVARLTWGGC
Sequence of UniProt Q96ES7 (Q96ES7 whole entry): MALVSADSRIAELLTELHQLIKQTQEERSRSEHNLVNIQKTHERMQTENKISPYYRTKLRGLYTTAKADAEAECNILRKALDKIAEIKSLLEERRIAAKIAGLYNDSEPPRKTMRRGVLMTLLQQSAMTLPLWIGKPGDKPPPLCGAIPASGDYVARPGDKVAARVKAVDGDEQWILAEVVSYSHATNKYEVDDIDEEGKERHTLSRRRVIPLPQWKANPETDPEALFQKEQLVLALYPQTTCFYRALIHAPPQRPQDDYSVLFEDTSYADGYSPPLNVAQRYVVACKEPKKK
Sequence of UniProt Q9BT73 (Q9BT73 whole entry): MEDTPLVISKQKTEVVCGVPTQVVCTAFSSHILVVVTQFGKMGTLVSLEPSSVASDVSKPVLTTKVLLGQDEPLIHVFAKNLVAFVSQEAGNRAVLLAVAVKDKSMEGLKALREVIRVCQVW
Sequence of UniProt Q9Y3E2 (Q9Y3E2 whole entry): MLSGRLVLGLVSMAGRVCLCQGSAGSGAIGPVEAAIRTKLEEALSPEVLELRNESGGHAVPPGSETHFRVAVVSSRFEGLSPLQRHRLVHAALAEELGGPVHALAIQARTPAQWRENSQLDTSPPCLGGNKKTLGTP

Target	NP40-soluble protein abundance (concentration: 0.1mM)	NP40-soluble protein abundance (concentration: 0.5mM)	NP40-soluble protein abundance (concentration: 1mM)	NP40-soluble protein abundance (concentration: 2mM)	NP40-soluble protein abundance (concentration: 4mM)	NP40-soluble protein abundance (concentration: 6mM)	NP40-soluble protein abundance (concentration: 8mM)	NP40-soluble protein abundance (concentration: 10mM)
FAM117A (UniProt Q9C073)	1.31 ± 0.14	0.983 ± 0.018	1.28 ± 0.084	1.03 ± 0.024	1.1204 ± 7.8e-05	1.02 ± 0.037	1.1 ± 0.056	1.12 ± 0.086
SMARCD1 (UniProt Q96GM5)	1.06 ± 0.036	1.11 ± 0.065	1.09 ± 0.089	1.18 ± 0.16	1.18 ± 0.17	1.18 ± 0.19	1.15 ± 0.18	1.16 ± 0.17
CDV3 (UniProt Q9UKY7)	0.957 ± 0.072	1.05 ± 0.071	0.915 ± 0.072	0.955 ± 0.11	0.889 ± 0.093	1 ± 0.092	1.09 ± 0.083	1.11 ± 0.068
UniProt Q9H832|Q9H832-2	1.04 ± 0.06	0.987 ± 0.061	0.9687 ± 0.0042	1.12 ± 0.056	0.927 ± 0.013	0.934 ± 0.043	0.91 ± 0.034	0.963 ± 0.064
LEMD3 (UniProt Q9Y2U8)	0.989 ± 0.049	1 ± 0.038	1.01 ± 0.037	1.01 ± 0.048	0.999 ± 0.036	0.985 ± 0.033	1.01 ± 0.049	0.985 ± 0.027
UniProt Q9Y3U8|J3QSB5	0.976 ± 0.084	0.987 ± 0.01	1.04 ± 0.075	0.994 ± 0.14	0.921 ± 0.12	0.855 ± 0.09	0.514 ± 0.13	0.919 ± 0.16
TESC (UniProt Q96BS2)	1.01 ± 0.035	0.983 ± 0.071	0.985 ± 0.095	0.968 ± 0.16	0.907 ± 0.074	0.932 ± 0.092	0.926 ± 0.073	0.915 ± 0.09
UniProt Q92804|Q92804-2	0.976 ± 0.03	1.048 ± 0.0095	1.18 ± 0.09	1.35 ± 0.14	1.56 ± 0.22	1.73 ± 0.28	2.08 ± 0.35	2.59 ± 0.54
TBC1D13 (UniProt Q9NVG8)	0.962 ± 0.036	0.985 ± 0.048	0.927 ± 0.046	0.896 ± 0.047	0.857 ± 0.071	0.866 ± 0.066	0.847 ± 0.1	0.822 ± 0.089
PSMG3 (UniProt Q9BT73)	1.03 ± 0.027	1.09 ± 0.083	1.09 ± 0.058	1.07 ± 0.042	1.08 ± 0.054	0.999 ± 0.087	1.14 ± 0.087	1.04 ± 0.042
JARID2 (UniProt Q92833)	0.971 ± 0.078	1.07 ± 0.11	1.09 ± 0.088	1.08 ± 0.087	1.05 ± 0.04	1.05 ± 0.088	1.18 ± 0.04	1.15 ± 0.026
DCUN1D5 (UniProt Q9BTE7)	0.984 ± 0.048	0.929 ± 0.07	0.918 ± 0.076	0.916 ± 0.077	0.948 ± 0.027	0.883 ± 0.056	0.891 ± 0.069	0.883 ± 0.074
DNAJB11 (UniProt Q9UBS4)	1.01 ± 0.027	1.02 ± 0.048	1.03 ± 0.059	1 ± 0.048	1.01 ± 0.051	1.02 ± 0.046	1.005 ± 0.0044	0.982 ± 0.029
UniProt Q9Y2C4|Q9Y2C4-3|Q9Y2C4-4	1.2 ± 0.083	1.12 ± 0.049	1.11 ± 0.083	1.14 ± 0.088	1.08 ± 0.033	1.07 ± 0.081	1.01 ± 0.034	1.03 ± 0.044
UniProt Q9UJX6|Q9UJX6-2	1.3 ± 0.28	1.33 ± 0.37	1.18 ± 0.28	1.26 ± 0.47	1.3 ± 0.37	1.25 ± 0.46	1.12 ± 0.31	1.22 ± 0.48
SEC63 (UniProt Q9UGP8)	0.964 ± 0.023	0.977 ± 0.022	0.935 ± 0.045	0.926 ± 0.036	0.913 ± 0.073	0.927 ± 0.026	0.93 ± 0.022	0.897 ± 0.03
UniProt Q9NR28|Q9NR28-2	0.964 ± 0.011	0.957 ± 0.055	0.972 ± 0.041	0.963 ± 0.075	0.976 ± 0.059	0.96 ± 0.068	0.94 ± 0.033	1.01 ± 0.035
UniProt Q9NQS7|Q9NQS7-2	1.16 ± 0.11	1.2 ± 0.24	1.31 ± 0.089	1.28 ± 0.14	1.49 ± 0.21	1.6 ± 0.17	1.72 ± 0.11	1.97 ± 0.29
ILKAP (UniProt Q9H0C8)	0.959 ± 0.034	0.95 ± 0.023	0.905 ± 0.049	0.904 ± 0.058	0.88 ± 0.058	0.897 ± 0.048	0.87 ± 0.049	0.869 ± 0.065

Target	NP40-soluble protein abundance (concentration: 0.1mM)	NP40-soluble protein abundance (concentration: 0.5mM)	NP40-soluble protein abundance (concentration: 1mM)	NP40-soluble protein abundance (concentration: 2mM)	NP40-soluble protein abundance (concentration: 4mM)	NP40-soluble protein abundance (concentration: 6mM)	NP40-soluble protein abundance (concentration: 8mM)	NP40-soluble protein abundance (concentration: 10mM)
UniProt Q96ES7	1.21 ± 0.22	1.12 ± 0.13	1.25 ± 0.19	1.14 ± 0.12	1.26 ± 0.11	1.17 ± 0.11	1.38 ± 0.32	1.12 ± 0.096
PUS7 (UniProt Q96PZ0)	0.992 ± 0.013	0.992 ± 0.016	0.944 ± 0.046	0.944 ± 0.029	0.907 ± 0.053	0.917 ± 0.022	0.889 ± 0.038	0.892 ± 0.059
UniProt Q9C0B5|Q9C0B5-2	1.02 ± 0.049	0.949 ± 0.024	0.96 ± 0.018	0.938 ± 0.012	0.903 ± 0.018	0.909 ± 0.019	1.02 ± 0.03	0.997 ± 0.029
LUC7L2 (UniProt Q9Y383)	1.09 ± 0.11	1.4 ± 0.08	1.58 ± 0.098	1.54 ± 0.18	1.56 ± 0.12	1.66 ± 0.12	1.74 ± 0.15	1.7 ± 0.16
GPKOW (UniProt Q92917)	0.974 ± 0.07	0.995 ± 0.067	1.02 ± 0.077	0.975 ± 0.086	0.968 ± 0.071	0.99 ± 0.059	0.998 ± 0.057	1.01 ± 0.088
UniProt Q9H8Y8|Q9H8Y8-3	0.893 ± 0.088	0.934 ± 0.09	0.911 ± 0.095	0.873 ± 0.087	0.836 ± 0.091	0.858 ± 0.059	0.884 ± 0.091	0.892 ± 0.12
CORO2A (UniProt Q92828)	1.08 ± 0.12	1.09 ± 0.11	1.11 ± 0.049	1.19 ± 0.047	1.31 ± 0.056	1.42 ± 0.075	1.42 ± 0.1	1.42 ± 0.058
UniProt Q96LT9|Q96LT9-2	1.26 ± 0.038	1.16 ± 0.16	1.42 ± 0.12	1.49 ± 0.3	1.61 ± 0.28	1.6 ± 0.35	1.72 ± 0.51	1.8 ± 0.54
UniProt Q9UBD5|Q9UBD5-2	0.981 ± 0.061	1.06 ± 0.076	0.957 ± 0.092	1.04 ± 0.049	0.998 ± 0.069	1.04 ± 0.04	1.02 ± 0.1	1.07 ± 0.018
UniProt Q9HD33|Q9HD33-2	1.01 ± 0.017	1.16 ± 0.087	1.34 ± 0.23	1.55 ± 0.39	1.7 ± 0.52	1.86 ± 0.49	2.03 ± 0.59	2.05 ± 0.64
UniProt Q9HA47|Q9HA47-3|Q9HA47-4	1.01 ± 0.02	0.946 ± 0.037	1.05 ± 0.1	0.966 ± 0.056	0.98 ± 0.1	0.987 ± 0.034	0.983 ± 0.12	0.958 ± 0.024
UniProt Q96RW7|Q96RW7-2	1.17 ± 0.29	1.11 ± 0.23	0.938 ± 0.16	1.06 ± 0.37	0.985 ± 0.2	0.889 ± 0.19	0.892 ± 0.13	0.924 ± 0.16
UniProt Q9Y3D0	0.836 ± 0.067	0.869 ± 0.033	1.02 ± 0.042	1.04 ± 0.049	0.987 ± 0.043	1.04 ± 0.013	1.04 ± 0.089	1.09 ± 0.17
BOLA1 (UniProt Q9Y3E2)	0.909 ± 0.069	0.941 ± 0.075	0.943 ± 0.06	0.943 ± 0.028	0.908 ± 0.073	0.933 ± 0.059	0.903 ± 0.038	1.04 ± 0.055
SUCLG2 (UniProt Q96I99)	0.959 ± 0.049	0.966 ± 0.053	0.933 ± 0.043	0.901 ± 0.06	0.889 ± 0.059	0.889 ± 0.052	0.886 ± 0.048	0.871 ± 0.068
PEF1 (UniProt Q9UBV8)	0.946 ± 0.077	0.888 ± 0.036	0.995 ± 0.1	0.994 ± 0.043	1.03 ± 0.076	0.993 ± 0.063	0.891 ± 0.084	1.02 ± 0.14
UniProt Q9H330|Q9H330-2	0.908 ± 0.04	0.876 ± 0.06	0.796 ± 0.083	0.809 ± 0.017	0.799 ± 0.035	0.834 ± 0.028	0.81 ± 0.074	0.833 ± 0.037
VPS35 (UniProt Q96QK1)	1.03 ± 0.082	1.04 ± 0.093	0.913 ± 0.048	0.958 ± 0.13	0.929 ± 0.11	0.912 ± 0.086	0.833 ± 0.048	0.868 ± 0.093
ZHX3 (UniProt Q9H4I2)	0.975 ± 0.062	0.94 ± 0.043	0.994 ± 0.1	1.01 ± 0.099	0.967 ± 0.039	1.01 ± 0.079	1.05 ± 0.07	1.05 ± 0.11
